# Read-outs that look alike come from different tables or passages of the source.
# Legend:
# [1] = test system: NUAK1; details: read-out: apparent Kd, n = 1
# [2] = test system: PAK4; details: read-out: apparent Kd, n = 1
# [3] = compound concentrations:100 nM and 1000 nM (sheet 'Lestaurtinib' of Supplementary Table 1),run:Lestaurtinib_02496_R2,Plate:MR013
# [4] = compound concentrations:100 nM and 1000 nM (sheet 'Lestaurtinib' of Supplementary Table 1),run:Lestaurtinib_02566_R2,Plate:MR014
# [5] = compound concentrations:100 nM and 1000 nM (sheet 'Lestaurtinib' of Supplementary Table 1),run:Lestaurtinib_02566_R3,Plate:MR014
# [6] = compound concentrations:100 nM and 1000 nM (sheet 'Lestaurtinib' of Supplementary Table 1),run:Lestaurtinib_02572_R2,Plate:MR015
# [7] = compound concentrations:100 nM and 1000 nM (sheet 'Lestaurtinib' of Supplementary Table 1),run:Lestaurtinib_02584_R2,Plate:MR017
# [8] = compound concentrations:100 nM and 1000 nM (sheet 'Lestaurtinib' of Supplementary Table 1),run:Lestaurtinib_02601_R1,Plate:MR018
# [9] = compound concentrations:100 nM and 1000 nM (sheet 'Lestaurtinib' of Supplementary Table 1),run:Lestaurtinib_02606_R1,Plate:MR019
# [10] = compound concentrations:100 nM and 1000 nM (sheet 'Lestaurtinib' of Supplementary Table 1),run:Lestaurtinib_02606_R3,Plate:MR019
# [11] = compound concentrations:100 nM and 1000 nM (sheet 'Lestaurtinib' of Supplementary Table 1),run:Lestaurtinib_02624_R2,Plate:MR020
# [12] = compound concentrations:100 nM and 1000 nM (sheet 'Lestaurtinib' of Supplementary Table 1),run:Lestaurtinib_02724_R1,Plate:MR021
# [13] = compound concentrations:100 nM and 1000 nM (sheet 'Lestaurtinib' of Supplementary Table 1),run:Lestaurtinib_02741_R1,Plate:MR023
# [14] = compound concentrations:100 nM and 1000 nM (sheet 'Lestaurtinib' of Supplementary Table 1),run:Lestaurtinib_02741_R3,Plate:MR023
# [15] = compound concentrations:100 nM and 1000 nM (sheet 'Lestaurtinib' of Supplementary Table 1),run:Lestaurtinib_02748_R1,Plate:MR024
# [16] = compound concentrations:100 nM and 1000 nM (sheet 'Lestaurtinib' of Supplementary Table 1),run:Lestaurtinib_02765_R1,Plate:MR026
# [17] = compound concentrations:100 nM and 1000 nM (sheet 'Lestaurtinib' of Supplementary Table 1),run:Lestaurtinib_02765_R3,Plate:MR026
# [18] = compound concentrations:100 nM and 1000 nM (sheet 'Lestaurtinib' of Supplementary Table 1),run:Lestaurtinib_02766_R1,Plate:MR027
substance,measurement,setting,value
Lestaurtinib,potency estimated from few doses,[1]; [3],81.1 nM
same,potency estimated from few doses,[1]; [4],73 nM
same,potency estimated from few doses,[1]; [5],85.3 nM
same,potency estimated from few doses,[1]; [6],17.9 nM
same,potency estimated from few doses,"[1]; compound concentrations:100 nM and 1000 nM (sheet 'Lestaurtinib' of Supplementary Table 1),run:Lestaurtinib_02572_R3,Plate:MR015",42.5 nM
same,potency estimated from few doses,"[1]; compound concentrations:100 nM and 1000 nM (sheet 'Lestaurtinib' of Supplementary Table 1),run:Lestaurtinib_02577_R2,Plate:MR016",113 nM
same,potency estimated from few doses,"[1]; compound concentrations:100 nM and 1000 nM (sheet 'Lestaurtinib' of Supplementary Table 1),run:Lestaurtinib_02577_R3,Plate:MR016",73.6 nM
same,potency estimated from few doses,"[1]; compound concentrations:100 nM and 1000 nM (sheet 'Lestaurtinib' of Supplementary Table 1),run:Lestaurtinib_02584_R1,Plate:MR017",89.4 nM
same,potency estimated from few doses,[1]; [7],66.9 nM
same,potency estimated from few doses,"[1]; compound concentrations:100 nM and 1000 nM (sheet 'Lestaurtinib' of Supplementary Table 1),run:Lestaurtinib_02584_R3,Plate:MR017",134 nM
same,potency estimated from few doses,[1]; [8],142 nM
same,potency estimated from few doses,[1]; [9],39.7 nM
same,potency estimated from few doses,"[1]; compound concentrations:100 nM and 1000 nM (sheet 'Lestaurtinib' of Supplementary Table 1),run:Lestaurtinib_02606_R2,Plate:MR019",58 nM
same,potency estimated from few doses,[1]; [10],92 nM
same,potency estimated from few doses,[1]; [11],82.2 nM
same,potency estimated from few doses,"[1]; compound concentrations:100 nM and 1000 nM (sheet 'Lestaurtinib' of Supplementary Table 1),run:Lestaurtinib_02624_R3,Plate:MR020",96.7 nM
same,potency estimated from few doses,[1]; [12],59.7 nM
same,potency estimated from few doses,[1]; [13],165 nM
same,potency estimated from few doses,[1]; [14],43.7 nM
same,potency estimated from few doses,[1]; [15],52.3 nM
same,potency estimated from few doses,"[1]; compound concentrations:100 nM and 1000 nM (sheet 'Lestaurtinib' of Supplementary Table 1),run:Lestaurtinib_02748_R2,Plate:MR024",40.2 nM
same,potency estimated from few doses,"[1]; compound concentrations:100 nM and 1000 nM (sheet 'Lestaurtinib' of Supplementary Table 1),run:Lestaurtinib_02752_R1,Plate:MR025",56.1 nM
same,potency estimated from few doses,"[1]; compound concentrations:100 nM and 1000 nM (sheet 'Lestaurtinib' of Supplementary Table 1),run:Lestaurtinib_02752_R3,Plate:MR025",64.1 nM
same,potency estimated from few doses,[1]; [16],74.4 nM
same,potency estimated from few doses,[1]; [17],64.4 nM
same,potency estimated from few doses,[1]; [18],97.5 nM
same,potency estimated from few doses,"[1]; compound concentrations:100 nM and 1000 nM (sheet 'Lestaurtinib' of Supplementary Table 1),run:Lestaurtinib_02766_R3,Plate:MR027",92.8 nM
same,potency estimated from few doses,"[1]; compound concentrations:100 nM and 1000 nM (sheet 'Lestaurtinib' of Supplementary Table 1),run:Lestaurtinib_02768_R2,Plate:MR028",41.7 nM
same,potency estimated from few doses,"[1]; compound concentrations:100 nM and 1000 nM (sheet 'Lestaurtinib' of Supplementary Table 1),run:Lestaurtinib_02768_R3,Plate:MR028",48.7 nM
same,potency estimated from few doses,"[1]; compound concentrations:100 nM and 1000 nM (sheet 'Lestaurtinib' of Supplementary Table 1),run:Lestaurtinib_02795_R1,Plate:MR022",62.8 nM
same,potency estimated from few doses,"[1]; compound concentrations:100 nM and 1000 nM (sheet 'Lestaurtinib' of Supplementary Table 1),run:Lestaurtinib_02795_R2,Plate:MR022",38.6 nM
same,potency estimated from few doses,"[1]; compound concentrations:100 nM and 1000 nM (sheet 'Lestaurtinib' of Supplementary Table 1),run:Lestaurtinib_02795_R3,Plate:MR022",165 nM
same,potency estimated from few doses,"[1]; compound concentrations:100 nM and 1000 nM (sheet 'Lestaurtinib' of Supplementary Table 1),run:Lestaurtinib_02802_R1,Plate:MR029",72.2 nM
same,potency estimated from few doses,"[1]; compound concentrations:100 nM and 1000 nM (sheet 'Lestaurtinib' of Supplementary Table 1),run:Lestaurtinib_02802_R3,Plate:MR029",44.9 nM
same,potency estimated from few doses,"[1]; compound concentrations:100 nM and 1000 nM (sheet 'Lestaurtinib' of Supplementary Table 1),run:Lestaurtinib_02896_R1,Plate:MR030",52.5 nM
same,potency estimated from few doses,"[1]; compound concentrations:100 nM and 1000 nM (sheet 'Lestaurtinib' of Supplementary Table 1),run:Lestaurtinib_02896_R3,Plate:MR030",55.1 nM
same,potency estimated from few doses,"[1]; compound concentrations:100 nM and 1000 nM (sheet 'Lestaurtinib' of Supplementary Table 1),run:Lestaurtinib_03172_R2,Plate:MR031",66.5 nM
same,potency estimated from few doses,"[1]; compound concentrations:100 nM and 1000 nM (sheet 'Lestaurtinib' of Supplementary Table 1),run:Lestaurtinib_03172_R3,Plate:MR031",62.7 nM
same,potency estimated from few doses,"[1]; compound concentrations:100 nM and 1000 nM (sheet 'Lestaurtinib' of Supplementary Table 1),run:Lestaurtinib_03252_R1,Plate:MR032",51.7 nM
same,potency estimated from few doses,"[2]; compound concentrations:100 nM and 1000 nM (sheet 'Lestaurtinib' of Supplementary Table 1),run:Lestaurtinib_02339_R1,Plate:MR001",32.7 nM
same,potency estimated from few doses,"[2]; compound concentrations:100 nM and 1000 nM (sheet 'Lestaurtinib' of Supplementary Table 1),run:Lestaurtinib_02339_R2,Plate:MR001",36.1 nM
same,potency estimated from few doses,"[2]; compound concentrations:100 nM and 1000 nM (sheet 'Lestaurtinib' of Supplementary Table 1),run:Lestaurtinib_02364_R1,Plate:MR002",32 nM
same,potency estimated from few doses,"[2]; compound concentrations:100 nM and 1000 nM (sheet 'Lestaurtinib' of Supplementary Table 1),run:Lestaurtinib_02364_R2,Plate:MR002",32.9 nM
same,potency estimated from few doses,"[2]; compound concentrations:100 nM and 1000 nM (sheet 'Lestaurtinib' of Supplementary Table 1),run:Lestaurtinib_02364_R3,Plate:MR002",35.1 nM
same,potency estimated from few doses,"[2]; compound concentrations:100 nM and 1000 nM (sheet 'Lestaurtinib' of Supplementary Table 1),run:Lestaurtinib_02367_R1,Plate:MR003",29.7 nM
same,potency estimated from few doses,"[2]; compound concentrations:100 nM and 1000 nM (sheet 'Lestaurtinib' of Supplementary Table 1),run:Lestaurtinib_02367_R2,Plate:MR003",33.6 nM
same,potency estimated from few doses,"[2]; compound concentrations:100 nM and 1000 nM (sheet 'Lestaurtinib' of Supplementary Table 1),run:Lestaurtinib_02367_R3,Plate:MR003",35.8 nM
same,potency estimated from few doses,"[2]; compound concentrations:100 nM and 1000 nM (sheet 'Lestaurtinib' of Supplementary Table 1),run:Lestaurtinib_02381_R1,Plate:MR004",31 nM
same,potency estimated from few doses,"[2]; compound concentrations:100 nM and 1000 nM (sheet 'Lestaurtinib' of Supplementary Table 1),run:Lestaurtinib_02381_R3,Plate:MR004",30 nM
same,potency estimated from few doses,"[2]; compound concentrations:100 nM and 1000 nM (sheet 'Lestaurtinib' of Supplementary Table 1),run:Lestaurtinib_02407_R2,Plate:MR005",28.6 nM
same,potency estimated from few doses,"[2]; compound concentrations:100 nM and 1000 nM (sheet 'Lestaurtinib' of Supplementary Table 1),run:Lestaurtinib_02407_R3,Plate:MR005",34.5 nM
same,potency estimated from few doses,"[2]; compound concentrations:100 nM and 1000 nM (sheet 'Lestaurtinib' of Supplementary Table 1),run:Lestaurtinib_02422_R1,Plate:MR006",44.2 nM
same,potency estimated from few doses,"[2]; compound concentrations:100 nM and 1000 nM (sheet 'Lestaurtinib' of Supplementary Table 1),run:Lestaurtinib_02422_R2,Plate:MR006",20.2 nM
same,potency estimated from few doses,"[2]; compound concentrations:100 nM and 1000 nM (sheet 'Lestaurtinib' of Supplementary Table 1),run:Lestaurtinib_02438_R2,Plate:MR008",30.6 nM
same,potency estimated from few doses,"[2]; compound concentrations:100 nM and 1000 nM (sheet 'Lestaurtinib' of Supplementary Table 1),run:Lestaurtinib_02443_R2,Plate:MR009",31.9 nM
same,potency estimated from few doses,"[2]; compound concentrations:100 nM and 1000 nM (sheet 'Lestaurtinib' of Supplementary Table 1),run:Lestaurtinib_02443_R3,Plate:MR009",33.2 nM
same,potency estimated from few doses,"[2]; compound concentrations:100 nM and 1000 nM (sheet 'Lestaurtinib' of Supplementary Table 1),run:Lestaurtinib_02482_R2,Plate:MR011",36.2 nM
same,potency estimated from few doses,"[2]; compound concentrations:100 nM and 1000 nM (sheet 'Lestaurtinib' of Supplementary Table 1),run:Lestaurtinib_02487_R2,Plate:MR012",38.6 nM
same,potency estimated from few doses,"[2]; compound concentrations:100 nM and 1000 nM (sheet 'Lestaurtinib' of Supplementary Table 1),run:Lestaurtinib_02487_R3,Plate:MR012",39.1 nM
same,potency estimated from few doses,"[2]; compound concentrations:100 nM and 1000 nM (sheet 'Lestaurtinib' of Supplementary Table 1),run:Lestaurtinib_02496_R1,Plate:MR013",33 nM
same,potency estimated from few doses,[2]; [3],30.6 nM
same,potency estimated from few doses,"[2]; compound concentrations:100 nM and 1000 nM (sheet 'Lestaurtinib' of Supplementary Table 1),run:Lestaurtinib_02496_R3,Plate:MR013",35.4 nM
same,potency estimated from few doses,"[2]; compound concentrations:100 nM and 1000 nM (sheet 'Lestaurtinib' of Supplementary Table 1),run:Lestaurtinib_02566_R1,Plate:MR014",27.9 nM
same,potency estimated from few doses,[2]; [4],31 nM
same,potency estimated from few doses,[2]; [5],38.2 nM
same,potency estimated from few doses,"[2]; compound concentrations:100 nM and 1000 nM (sheet 'Lestaurtinib' of Supplementary Table 1),run:Lestaurtinib_02572_R1,Plate:MR015",26.1 nM
same,potency estimated from few doses,[2]; [6],37.9 nM
same,potency estimated from few doses,[2]; [7],27.4 nM
same,potency estimated from few doses,[2]; [8],32.9 nM
same,potency estimated from few doses,"[2]; compound concentrations:100 nM and 1000 nM (sheet 'Lestaurtinib' of Supplementary Table 1),run:Lestaurtinib_02601_R2,Plate:MR018",36.5 nM
same,potency estimated from few doses,"[2]; compound concentrations:100 nM and 1000 nM (sheet 'Lestaurtinib' of Supplementary Table 1),run:Lestaurtinib_02601_R3,Plate:MR018",32.3 nM
same,potency estimated from few doses,[2]; [9],35.4 nM
same,potency estimated from few doses,[2]; [10],35.6 nM
same,potency estimated from few doses,"[2]; compound concentrations:100 nM and 1000 nM (sheet 'Lestaurtinib' of Supplementary Table 1),run:Lestaurtinib_02624_R1,Plate:MR020",26.1 nM
same,potency estimated from few doses,[2]; [11],31 nM
same,potency estimated from few doses,[2]; [12],32.9 nM
same,potency estimated from few doses,"[2]; compound concentrations:100 nM and 1000 nM (sheet 'Lestaurtinib' of Supplementary Table 1),run:Lestaurtinib_02724_R3,Plate:MR021",33 nM
same,potency estimated from few doses,[2]; [13],38.6 nM
same,potency estimated from few doses,"[2]; compound concentrations:100 nM and 1000 nM (sheet 'Lestaurtinib' of Supplementary Table 1),run:Lestaurtinib_02741_R2,Plate:MR023",39.4 nM
same,potency estimated from few doses,[2]; [14],35.6 nM
same,potency estimated from few doses,[2]; [15],30.4 nM
same,potency estimated from few doses,[2]; [16],29.8 nM
same,potency estimated from few doses,"[2]; compound concentrations:100 nM and 1000 nM (sheet 'Lestaurtinib' of Supplementary Table 1),run:Lestaurtinib_02765_R2,Plate:MR026",36.5 nM
same,potency estimated from few doses,[2]; [17],36.5 nM
same,potency estimated from few doses,[2]; [18],27.8 nM
